Bioassay records deposited in PubChem by National Center for Advancing Translational Sciences (NCATS).
ATXN2 expr inh – reduces ATXN2 reporter expression in HEK-293 cells; HEK-293 ATXN2-luciferase reporter, luminescence, 24 h; Potency, µM (series often up to 57 µM), usual class: inhibitors; 360,000 compounds, 0.72% hits; further: nearly all actives have a fitted effect of over 55% in size
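ATXN2-luciferase reporter cells (luciferase flanked by upstream and downstream ATXN2 gene portions) were treated 24 h at 37 °C with compounds at up to 57 uM. SteadyGlo luminescence gave expression; GF-AFC fluorescence gave viability.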
HepG2 viability – kills HepG2 cells in TGF-b inhibitor counter-screen | HepG2 CAGA-GFP viability, ATP luminescence, 18 h | Potency, µM (doses to about 46.1 µM), usual class: cytotoxic | 410,000 compounds, 0.76% hits | AID 588856
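CellTiter-Glo luminescence gave cytotoxicity after 18 hours at 37 degrees C. The cells were HepG2 CAGA-GFP in 1% FBS DMEM, stimulated with 500 pg/mL TGF-beta after compound addition. %Activity was normalised to no-cell wells (complete cell-killing) and DMSO (no toxicity), and curves were fitted and classified.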
S2 tox – reduces viability in counter-screen for ATXN expression inhibitors. S2 cells (HEK-293 line with an ATXN2-luciferase reporter) viability, CellTiter-Fluor protease fluorescence, 24 h. Potency, µM (highest dose often 56.7 µM), actives largely listed as cytotoxic. 400,000 compounds, 0.49% hits. AID 651635; further: nearly all actives have a fitted effect of over 40% in size
Anesthetic bind – candidate novel general anesthetic via apoferritin binding; 350,000 compounds, 0.074% hits; Potency, µM (titrated, usually from 77.5 µM), usual class: inhibitors; AID 485281; P02791; apoferritin/1-aminoanthracene competitive binding, fluorescence; further: nearly all actives have a fitted effect of over 20% in size
Target sequence (P02791 2-175 limits assumed): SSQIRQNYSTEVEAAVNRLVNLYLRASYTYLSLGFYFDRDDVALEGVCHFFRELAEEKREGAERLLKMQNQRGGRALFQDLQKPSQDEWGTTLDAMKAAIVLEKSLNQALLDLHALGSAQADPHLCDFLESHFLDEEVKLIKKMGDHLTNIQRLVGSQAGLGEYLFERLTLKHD
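10 uM apoferritin + 50% sat. 1-AMA, PBS; cpd 10 min RT; Ex380/Em535 endpoint; normalized to free probe vs complex; 4-param Hill fit; propofol titration as pos. ctrl.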
TGFb SMAD3 inh – blocks TGF-b signaling; AID 588855; 410,000 compounds, 1.2% hits; Potency, µM (doses to about 46.1 µM), most hits filed as inhibitors; HepG2 CAGA-GFP TGF-b/SMAD3 reporter, GFP fluorescence, 18 h; TGF-beta stimulated, 500 pg/mL final; further: nearly all actives have a fitted effect of over 65% in size
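Cell-based qHTS in HEPG2 carrying a CAGA-GFP Smad reporter; compounds added before 500 pg/mL final TGF-beta, 18 h incubation at 37 degrees C, GFP fluorescence quantified per cell by imaging cytometry.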
Large screens that a line does not name were inactive; ! = repeats disagree. A selection: hits, their analogues and other compounds. The true share with any hit is near 2.4%. The call rests on the fitted dose curve; in most records, active means well fitted curve in the direction sought with a large enough effect; inconclusive means small, poorly fitted or top-dose-only effect, or another doubt; inactive means no such curve, though single readings can be large; an effect the other way counts as inactive or inconclusive.

CCC1(CCC(C)C)C(=O)NC(=O)NC1=O	none (no result: HepG2 viability, Anesthetic bind, TGFb SMAD3 inh)
CC(C)c1ccc2c(c1)C(N1CCNCC1)Cc1ccc(F)cc1S2 (stereo unspecified)	ATXN2 expr inh inconclusive, S2 tox inconclusive, TGFb SMAD3 inh 18µM (no result: Anesthetic bind)
Cc1ccc(-c2cc(-c3ccc(C)cc3)[n+](-c3ccc(C(=O)[O-])cc3)c(-c3ccc(C)cc3)c2)cc1	none (no result: Anesthetic bind)
Cc1ccc(-c2cc(-c3ccc(C)cc3)[n+](C)o2)cc1	TGFb SMAD3 inh 7.1µM
CCOC(=O)c1ccc(-[n+]2c(-c3ccccc3)cc(-c3ccccc3)cc2-c2ccccc2)cc1	S2 tox inconclusive, TGFb SMAD3 inh inconclusive (no result: Anesthetic bind)
CCC(C)(C)c1ccc(O)cc1	none (no result: Anesthetic bind)
Cc1ccc(NP(=O)(Oc2ccccc2F)Oc2ccccc2F)cc1	S2 tox inconclusive, TGFb SMAD3 inh inconclusive
CN1CCN(Cc2nc3ccccc3n2C)CC1	S2 tox inconclusive
Cn1c(NN=O)nc2ccccc21	ATXN2 expr inh inconclusive, S2 tox 14µM, TGFb SMAD3 inh inconclusive
O=C(NC(=O)c1c(F)cccc1F)Nc1cc(Cl)c(OC(F)(F)C(F)C(F)(F)F)cc1Cl (stereo unspecified)	none (no result: HepG2 viability, TGFb SMAD3 inh)
CC(=O)NC(Cc1ccc(N(CCCl)CCCl)cc1)C(=O)O (stereo unspecified)	ATXN2 expr inh inconclusive
c1ccc(-c2cc(-c3ccccc3)[n+](-c3ccccc3)c(-c3ccccc3)c2)cc1	ATXN2 expr inh 8.9µM, TGFb SMAD3 inh 13µM (no result: S2 tox)
Cc1c2ccncc2c(C)c2c1[nH]c1ccccc12	ATXN2 expr inh 14µM, HepG2 viability 13µM, S2 tox inconclusive, TGFb SMAD3 inh inconclusive
CC(C)(O)/C=C/C(=O)[C@](C)(O)C1[C@H](O)C[C@@]2(C)C3CC=C4C(C[C@H](O)[C@@H](O)C4(C)C)[C@]3(C)C(=O)C[C@]12C (stereo partly specified)	ATXN2 expr inh inconclusive, S2 tox inconclusive, TGFb SMAD3 inh 0.71µM (no result: Anesthetic bind)
CC(C)(C)CC(C)(C)c1ccc(O)cc1	ATXN2 expr inh inconclusive, S2 tox 35µM! (no result: HepG2 viability, Anesthetic bind, TGFb SMAD3 inh)
CC1OC(OC2C=C3CCC4C(CCC5(C)C(c6ccc(=O)oc6)CCC45O)C3(C)CC2)C(O)C(OC2OC(CO)C(O)C(O)C2O)C1O (stereo unspecified)	ATXN2 expr inh 0.0075µM, S2 tox inconclusive, TGFb SMAD3 inh 0.4µM (no result: Anesthetic bind)
CN(C)c1ccc(-[n+]2c(-c3ccccc3)cc(-c3ccccc3)cc2-c2ccccc2)cc1	ATXN2 expr inh inconclusive, S2 tox inconclusive, Anesthetic bind inconclusive, TGFb SMAD3 inh 4µM
COc1cc(C[C@@H](C)N)c(OC)cc1C	S2 tox inconclusive (no result: HepG2 viability, Anesthetic bind, TGFb SMAD3 inh)
CC(Cc1ccc2c(c1)OCO2)NO (stereo unspecified)	none (no result: HepG2 viability, Anesthetic bind, TGFb SMAD3 inh)
CCOc1ccc(NC(=O)c2cc3c(C)nn(-c4ccccc4)c3s2)cc1	none
CN(C)c1ccc(N=O)cc1	TGFb SMAD3 inh 5µM (no result: ATXN2 expr inh, S2 tox, Anesthetic bind)
N[C@@H](Cc1ccc(N(CCCl)CCCl)cc1)C(=O)O	ATXN2 expr inh 5.4µM!, S2 tox inconclusive (no result: Anesthetic bind)
Cc1cnc(SCc2ccccn2)nc1C1CCCN(C(=O)c2cccc(-c3cccc(F)c3)c2)C1 (stereo unspecified)	S2 tox 32µM (no result: ATXN2 expr inh, HepG2 viability, Anesthetic bind, TGFb SMAD3 inh)
Cc1ccc(-c2cc(-c3ccccc3)cc(-c3ccccc3)[n+]2-c2ccccc2)cc1	ATXN2 expr inh 3.5µM, S2 tox 13µM, TGFb SMAD3 inh 5.6µM (no result: Anesthetic bind)
COC1C(O)C(C)O[C@@H](OC2CC[C@@]3(C)C4CC[C@]5(C)C(C6=CC(=O)OC6)CC[C@@]5(O)C4CC[C@@H]3C2)C1O (stereo partly specified)	none (no result: ATXN2 expr inh, HepG2 viability, S2 tox, TGFb SMAD3 inh)
CN(C)c1ccc(N=Nc2ccccc2)cc1	none (no result: ATXN2 expr inh, S2 tox, Anesthetic bind)
COc1cccc(-c2nnc3n(Cc4ccccc4Cl)c(=O)c4ccccc4n23)c1O	S2 tox inconclusive
CCc1ccc(NP(=O)(Oc2ccccc2F)Oc2ccccc2F)cc1	TGFb SMAD3 inh 18µM
c1ccc2c(c1)[nH]c1cnccc12	none
C=C(C)[C@@]12OC3(c4ccccc4)O[C@@H]1[C@@H]1[C@@H]4O[C@]4(CO)[C@@H](O)[C@]4(O)C(=O)C(C)=C[C@H]4[C@@]1(O3)[C@H](C)[C@H]2OC(=O)/C=C/C=C/c1ccccc1	none (no result: ATXN2 expr inh, HepG2 viability, S2 tox, TGFb SMAD3 inh)
